A selection: hits, their analogues and other compounds. The true share with any hit is near 4.2%.
Wnt act = Wnt/beta-catenin pathway activators, primary screen, cell-based, plate reader, single point | Wnt/beta-catenin reporter cell assay, activator | activation, % at 9.35 µM | 1.2% of 300,000 active | AID 743398, 2014; in the data active means activation above about 30%, passing the limit was not always enough;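 further: 0% = neutral control wells and 100% = positive control wells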
GAA850 FXN act = FXN promoter activators, primary screen, cell-based, luciferase luminescence, HEK293 lucGAA850. HEK293 lucGAA850 FXN promoter luciferase reporter, 24 h; percent of 10 µM SAHA response. activation, % at 6 µM. 0.56% of 360,000 active. AID 540364, 2011;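 active means activation above the average of all compounds screened plus 3 SD, cutoff fixed separately per campaign, cut at about 7.5% in these data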;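 further: 0% = DMSO wells and 100% = 10 µM SAHA wells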
MITF TRPM1 HTS = activators of MITF-driven TRPM1 promoter reporter, primary screen, cell-based, SK-MEL-5, luciferase, single point. activation, % at 12.5 µM. 0.75% of 300,000 active. SK-MEL-5 TRPM1-promoter luciferase, 24 h; % of positive control, neutral wells = 0. AID 588334, 2011;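 active means mean activation of at least 80% with every replicate also reaching 80%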;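 further: 0% = neutral control wells and 100% = parthenolide positive control wells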
esBAF inh = Bmi1 luciferase reporter increase in mESCs, primary screen, esBAF inhibitor project, mouse ES cells, Bmi1 luciferase knock-in, single point; 2% of 350,000 active; 24 h; 100% = twice the neutral-well signal; reporter increase, % at 12.5 µM; in the data active means activation above about 40%;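 further: 0% = median of the plate's neutral control wells and 100% = double that signal; a rise in the Bmi1 reporter signal indicates esBAF inhibition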
AHR act = AHR activators, primary screen, cell-based, luminescence, luciferase reporter, human; Aryl hydrocarbon receptor (Homo sapiens), P35869; AHR-responsive luciferase reporter cells; 2.5% of 320,000 active; activation, % at 5 µM; in the data active means activation above about 47%;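 further: 0% = vehicle wells and 100% = reference agonist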
AHR act confirm = AHR activators, confirmation, cell-based, luminescence, luciferase reporter, human; activation, % at 9 µM; 87% of 2,300 active; shares compounds with AHR act; human cells, AHR-responsive luciferase reporter; in the data active means activation above about 49%;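 further: HepG2 hepatoma cells carrying a DRE-driven firefly luciferase reporter; 0% = vehicle wells and 100% = reference agonist wells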
PXR act counter = human PXR activators, counter-screen for AHR activator project, cell-based, luciferase luminescence; shares compounds with AHR act; cell-based PXR reporter; activation, % at 11.6 µM; 88% of 2,300 active; in the data active means activation above about 11%;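 further: human hepatoma DPX-2 cells expressing full-length human PXR; 0% = DMSO and 100% = reference agonist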
Target sequence (O75469 whole entry, looked up): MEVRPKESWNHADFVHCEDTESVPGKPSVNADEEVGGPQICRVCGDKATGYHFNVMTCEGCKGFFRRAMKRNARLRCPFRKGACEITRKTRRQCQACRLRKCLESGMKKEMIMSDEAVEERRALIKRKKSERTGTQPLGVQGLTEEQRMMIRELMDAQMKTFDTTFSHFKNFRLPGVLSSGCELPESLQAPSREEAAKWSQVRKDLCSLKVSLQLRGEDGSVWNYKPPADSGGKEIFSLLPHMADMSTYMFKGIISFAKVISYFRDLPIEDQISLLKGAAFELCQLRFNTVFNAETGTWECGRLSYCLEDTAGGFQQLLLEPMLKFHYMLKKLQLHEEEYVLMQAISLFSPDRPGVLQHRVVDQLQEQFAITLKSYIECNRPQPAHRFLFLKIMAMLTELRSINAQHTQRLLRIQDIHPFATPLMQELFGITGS
Active calls of the source: *; ? = inconclusive; nt = no result shown.

SMILES | Wnt act | GAA850 FXN act | MITF TRPM1 HTS | esBAF inh | AHR act | AHR act confirm | PXR act counter
COCC(=O)N(C)C[C@@H]1Oc2ncc(C3=CCCC3)cc2C(=O)N([C@H](C)CO)C[C@H]1C | nt | nt | nt | 0 | nt | nt | nt
CCNC(=O)c1cc2c(c(-c3cccc(-c4cccc(F)c4)c3)n1)[C@H](CCO)N([S@@](=O)C(C)(C)C)C2 | nt | nt | nt | 5 | nt | nt | nt
COc1cc(NC(=S)Nc2ncccc2C)cc(OC)c1OC | 29 | 4 | 24 | 31 | 106* | 93* | 67*
C[C@H](CO)N1C[C@H](C)[C@@H](CN(C)CC2CCCCC2)OCCCC[C@H](C)Oc2ccc(NS(=O)(=O)c3ccc(Cl)cc3)cc2C1=O | nt | nt | nt | -2 | nt | nt | nt
O=C(CN1CCOCC1)Nc1nc2ccc([N+](=O)[O-])cc2s1 | 3 | 0 | -5 | nt | 133* | 91* | nt
Cc1c(C(=O)N/N=C/c2ccc(-c3ccccc3[N+](=O)[O-])o2)sc(N)c1C#N | 2 | 1 | 8 | 25 | 133* | 163* | 50*
CCS(=O)(=O)NCC[C@@H]1CC[C@@H](NC(=O)C2CCCCC2)[C@H](CO)O1 | nt | nt | nt | 0 | nt | nt | nt
C[C@H]1CN([C@@H](C)CO)C(=O)Cc2cc(NC(=O)Cc3cn(C)c4ccccc34)ccc2O[C@@H]1CN(C)C | nt | nt | nt | -3 | nt | nt | nt
COc1ccc(S(=O)(=O)Nc2ccc3c(c2)C(=O)N([C@@H](C)CO)C[C@@H](C)[C@@H](CN(C)C(=O)Nc2ccc(C(F)(F)F)cc2)O3)cc1 | nt | nt | nt | -7 | nt | nt | nt
COc1cc(-c2csc(NC3CCCCC3)n2)cc(OC)c1OC | -1 | 1 | 13 | -1 | 81* | 50* | 37*
Cc1ccc(-n2c(C)nc3oc4ccccc4c(=O)c3c2=O)cc1 | ? | 2 | 12 | 56* | 91* | 99* | 11*
N#CCn1cnc2c(oc3ccccc32)c1=O | nt | 2 | 1 | 10 | 2 | nt | nt
S=c1[nH]nc(Nc2cccc(Cl)c2)s1 | 7 | 1 | 1 | nt | 10 | nt | nt
C[C@@H]1CN([C@H](C)CO)C(=O)c2cc(NC(=O)Nc3ccccc3)ccc2O[C@@H]1CN(C)S(=O)(=O)c1ccc(F)cc1 | nt | nt | nt | -12 | nt | nt | nt
CO[C@@H]1CN(C)C(=O)c2cc(NS(=O)(=O)c3cn(C)cn3)ccc2OC[C@H](C)N(CC2CC2)C[C@@H]1C | nt | nt | nt | -3 | nt | nt | nt
CCNC(=S)Nc1ccc(-c2nc3ccccc3[nH]2)cc1 | 13 | 2 | 46 | nt | 34 | nt | nt
COC(=O)c1ccc(/C=C/c2c(-c3ccc(OC)cc3)oc3ccc(N4CCOCC4)cc23)cc1 | -1 | 2 | 12 | 4 | 30 | nt | nt
Cc1c(C(=O)Nc2ccccn2)oc2ccccc12 | ? | 2 | 23 | -5 | 115* | 212* | 21*
COc1ccc(S(=O)(=O)Nc2cccc3c2O[C@@H](CN(C)CC2CCCCC2)[C@@H](C)CN([C@@H](C)CO)C3=O)cc1 | nt | nt | nt | -5 | nt | nt | nt
O=c1c2ccccc2nc2sc3ccccc3n12 | -1 | 6 | nt | ? | 113* | 155* | 14*
O=C1C(Cl)=C(Nc2ccc(O)cc2)C(=O)c2ccccc21 | -21 | -3 | -96 | nt | 132* | 112* | nt
CC(=O)Nc1cccc(OCC(=O)Nc2ccc(F)cc2)c1 | nt | 2 | nt | 26 | 85* | 76* | nt
CCOc1ccc(/C=N/n2cc(-c3ccccc3)[nH]c2=S)cc1 | 18 | 2 | 1 | 45* | 84* | 108* | nt
O=C1c2ccccc2C(=O)N1CCCCN(C(=O)c1ccc([N+](=O)[O-])cc1)c1ccc(Cl)cc1 | 0 | 2 | -5 | 12 | 90* | 90* | 214*
CNC[C@@H]1OCCCC[C@@H](C)Oc2ccc(NC(=O)C3CCCCC3)cc2C(=O)N([C@H](C)CO)C[C@@H]1C | nt | nt | nt | 2 | nt | nt | nt
SMILES | Wnt act | GAA850 FXN act | MITF TRPM1 HTS | esBAF inh | AHR act | AHR act confirm | PXR act counter
Cn1ccsc1=NC(=O)c1ccc(OC(F)(F)F)cc1 | 4 | 3 | 42 | ? | 98* | 109* | 24*
O=C(NCC1CC1)[C@H]1[C@H](CO)[C@H]2Cn3c(ccc(-c4ccccc4F)c3=O)[C@@H]1N2Cc1ccncc1 | nt | nt | nt | 1 | nt | nt | nt
COc1cc(NC(=O)c2ccccc2)c(OC)cc1NC(=O)CN1CCCCC1 | nt | 0 | -3 | 3 | 83* | 96* | 23*
O=C(NC1=C(Nc2ccc(F)cc2)C(=O)c2ccccc2C1=O)c1ccc(Cl)cc1 | nt | -2 | -31 | nt | 88* | 90* | 72*
Cc1ccc(S(=O)(=O)Nc2ccc3c(c2)C(=O)N([C@H](C)CO)C[C@@H](C)[C@H](CN(C)C(=O)C2CCCCC2)OCCCC[C@H](C)O3)cc1 | nt | nt | nt | -1 | nt | nt | nt
O=C1c2cccc3cccc(c23)C(=O)N1CCCSc1ncn[nH]1 | 3 | 2 | 12 | -5 | 101* | 88* | 57*
O=C(Oc1cccc2cccnc12)c1cccc(N2C(=O)C3C4CCC(C4)C3C2=O)c1 (stereo unspecified) | 1 | nt | nt | nt | 12 | nt | nt
C[C@H]1CN([C@@H](C)CO)C(=O)c2cccc(NC(=O)CCCCCC(=O)Nc3ccccc3N)c2O[C@H]1CN(C)S(=O)(=O)c1ccc(Cl)cc1 | nt | nt | nt | -4 | nt | nt | nt
Cc1cc(NC(=O)CSc2nc3ccccc3cc2C#N)no1 | 9 | 4 | 60 | 34 | -8 | nt | nt
CN1CCN(C(=O)C[C@H]2CC[C@H](NC(=O)c3ccc4c(c3)OCO4)[C@H](CO)O2)CC1 | nt | nt | nt | 0 | nt | nt | nt
c1coc(CNc2c3c(nc4ncnn24)CCCC3)c1 | 3 | 0 | -6 | nt | 1 | nt | nt
BrC(=C\c1ccccc1)/C=N/Nc1nc2ccccc2[nH]1 | 33* | -2 | 30 | nt | 149* | 49* | 59*
COc1ccccc1Nc1nc(C)c(C(=O)Nc2ccccc2)s1 | 6 | 2 | 20 | 32 | -6 | nt | nt
CN(C)C(=O)COc1ccc(S(=O)(=O)c2ccc(OCC(=O)N(C)C)cc2)cc1 | 1 | 1 | 21 | -1 | 102* | 6 | 9
O=C(Nc1nc(-c2ccco2)c(-c2ccco2)s1)C1CCC1 | -1 | 3 | -1 | nt | 106* | 91* | 25*
CC(C)C(=O)Nc1cc(-c2nc3ncccc3o2)ccc1Cl | 1 | 1 | 4 | 4 | 18 | nt | nt
Cc1ccc2[nH]c(O)c(N=NC(=O)C(C)n3cnc4ccccc4c3=O)c2c1 (stereo unspecified) | -2 | 1 | -17 | 2 | 88* | 69* | 46*
O=C(CCn1c(=O)oc2ccccc21)Nc1nc2ccccc2s1 | 4 | 0 | 24 | 7 | 104* | 82* | 104*
COc1cc(NC(=O)c2ccccc2)ccc1NC(=O)c1cc2ccccc2o1 | 7 | 1 | 8 | 0 | 11 | nt | nt
COc1ccc(NC(=O)N(C)C[C@@H]2Oc3ccc(NS(=O)(=O)c4ccc(C)cc4)cc3C(=O)N([C@H](C)CO)C[C@@H]2C)cc1 | nt | nt | nt | -5 | nt | nt | nt
CCOc1ccccc1C1N=C(c2ccc(OC)cc2)CC(c2ccccc2O)N1 (stereo unspecified) | 30 | 1 | ? | nt | 17 | nt | nt
O=c1c(-c2ccccc2)n[nH]c2ccccc12 | 2 | 3 | 49 | -4 | 117* | 81* | 26*
COc1ccc(/C=N/NC(=O)c2nc(Cl)c(Cl)c(N)c2Cl)cc1COc1ccccc1F | nt | 6 | 7 | 10 | 116* | 99* | 105*

Screening data from PubChem BioAssay.
